Results as given in the supplement of paper PMC6555819.

Tests used:
Experiment in all cases: PBM binding z-score (relative to random genomic background probes); higher = stronger binding; sequences stand for … in GC…GCGATTGACAGCGTAGAATGAAGG
[1] = system: RARb homodimer (NR concentration 270 nM)
Procedure, shortened: (§1)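 Probes were double-stranded and carried 34-nt variable regions with direct-repeat seeds, single-nucleotide variants, half-site ablations and random human genomic background sequences, printed on custom Agilent 4×180K protein-binding microarrays. Arrays were incubated 1 h with ligand-free nuclear receptor dimers in PBS pH 7.4, 2% milk, 0.02% Triton X-100, 1 mM DTT, 0.2 mg/mL BSA and 0.4 mg/ml salmon testes DNA. Antibodies against each partner (one per run) detected binding, and scanned fluorescence was regression-normalized. Binding z-scores use the random background probes as reference.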

[2] = system: RARg:RXRa (NR concentration 270 nM, RXRa partner concentration 90 nM)
Procedure, shortened: as §1

[3] = system: RARg homodimer (NR concentration 270 nM)
Procedure, shortened: as §1

[4] = system: RXRa DBDmut IVT, anti-RXR (DBD mutation: RXRa K156A/R161A, NR concentration 90 nM)
Procedure, shortened: as §1

[5] = system: RXRa homodimer (NR concentration 180 nM)
Procedure, shortened: as §1

[6] = system: THRa:RXRa (NR concentration 90 nM, RXRa partner concentration 90 nM)
Procedure, shortened: as §1

[7] = system: THRa homodimer (NR concentration 90 nM)
Procedure, shortened: as §1

[8] = system: VDR homodimer (NR concentration 270 nM)
Procedure, shortened: as §1

Sequence	PBM binding z-score [1]	PBM binding z-score [2]	PBM binding z-score [3]	PBM binding z-score [4]	PBM binding z-score [5]	PBM binding z-score [6]	PBM binding z-score [7]	PBM binding z-score [8]
TCTTGTAGATCAATAGAGGTTAATAAAGTGCGCT	1.15	0.715	0.545	0.551	1.33	2.36	-0.525	0.459
CCTATTAGTTGACCATAAGGGAAACCGAAGCTCG	0.512	0.264	0.552	0.71	0.398	0.545	0.494	0.692
CGAACTTGGTCATTGACAGGACAGTGAATAGTAA	0.601	1.04	0.884	0.43	0.621	0.513	-0.107	0.11
CCTTACGGGTCAAGGTTATGGCACGGGTGGTACG	3.66	5.06	4.67	1.1	5.31	3	0.804	1.45
CAAACTAGGTCACGAAAGGTCAGAGTCGAATGAC	5.65	7.33	7.81	2.37	7.38	4.84	2.26	2.55
CCTGCTCGGTCATGGTCAGCTAATCTACAGTATG	1.93	1.91	2.66	0.361	0.252	0.067	-0.311	-0.527
AGAAGGAGGGCACGCTGAGTTGATAGCAGAGTAG	1.4	1.94	2.17	0.783	1.2	1.13	-0.112	1.04
TCTATTAGTTGATTCGGGCAACCGAAACAGCGGA	0.249	0.385	0.285	1.15	0.328	0.247	0.0848	0.228
TTACCAAGGTGAGCTGAGGTCGTTCATCCAACTC	1.81	1.4	0.963	0.409	1.3	4.63	2.3	2.41
ATATGTAGGTTACACCCGGGTCATTCAGGCTATG	3.06	3.97	2.06	0.528	3.23	3.77	2.45	2.67
ATCGAAAGGTCGAGGTGAGTATAGAGAAAGGGAA	2.86	4.31	4.51	0.657	4.3	2.81	0.624	0.373
TAGCCCAGGTCATTGGGCCAGTATAGTACGCATC	2.76	3.9	4.11	2.29	3.37	3.36	1.65	2.16
GCATCTAGGTAATACAAGGTGAAAGTCCGATTGT	0.893	0.422	0.244	-0.0985	0.576	3.63	1.22	-0.188
GCTGCTAGGTCAACTGATGGGCAGCTAAAGCTCG	3	4.73	5.5	1.45	2.89	2.68	0.684	-0.378
ACTCGGACGACAAAGGTCAGAGCTACGCCAGTGA	4.21	4.65	4.6	-0.0196	4.83	2.75	-0.0567	0.688
ACTAGTTGGTCAGCTGAGGTCGCACACAATTCGG	2.35	1.52	1.76	0.828	1.46	4.25	2.58	1.32
CCTTACGGGTCAATGACAGGTTATAGCATTTGGA	3.12	5.64	4.22	1.9	4.58	2.59	-0.0254	1.18
CCTACTGGGACATTCAGAGGTCATTGATCATATG	4.09	3.72	3.06	1.77	4.05	3.38	1.9	4.08
ACTCGTTGGTCAGCTGAGGTCACACACAATTCGG	4.41	4.16	4.25	1.3	4.06	5.18	5.14	3.72

Sequence	PBM binding z-score [1]	PBM binding z-score [2]	PBM binding z-score [3]	PBM binding z-score [4]	PBM binding z-score [5]	PBM binding z-score [6]	PBM binding z-score [7]	PBM binding z-score [8]
CTAGACAGGTGAAAGGTAACTCAGTCTGGTACGC	0.55	1.36	0.619	-0.39	2.23	0.865	-0.398	-0.464
ATATGTAGGTTAAGAGTCATTCAGGTTGGTTCGC	1.26	1.23	1.13	0.882	1.53	1.24	0.283	1.24
CAAACTAGGTCACGAAAGGCCAAAGTCGAATGAC	4.29	5.29	5.81	2.01	3.94	4.33	1.52	1
GCTGCTAGGTCATCTGATGGTCAGCTAAAGCTCG	3.52	5.15	4.96	2	2.79	2.97	0.735	0.443
TAGGCTAGGTCATGCGGGCCAGTATAGTGTCGGC	3.1	3.73	4.44	0.47	3.14	2.77	0.748	0.519
TGAGACAGGTGAAGGTAACTCAGGTACGCAGTCG	0.449	0.201	0.61	-1.52	0.312	1.18	-0.173	-0.0182
AGTCAAAGTTCACTAGGTAACGGAAGATTCAGCT	3.81	5.03	5.67	4.26	3.89	2.04	0.215	3.71
CCTACTGGGCCAAGGTCATTTATCAGTCAAAGCA	3.46	3.47	2.79	1.61	3.07	3.27	2.44	3.42
CCTTACGGGTCAAGAGGTTATAGCACGACGAGCG	3.87	6.11	4.75	0.748	6.11	2.92	0.0618	1.17
TCATATAGGTTAACAGGTGAAAGTCCGTAAGTTA	1.85	2.13	1.57	1.53	2.09	1.39	0.525	0.443
TCTTGTAGATCAGCAGGGTAAGAAAGCTGGCCAA	-0.187	-0.327	-0.5	0.581	-0.0542	-0.165	-0.567	-0.255
CCTACTGGGCCATCAGGTTATTGATATCAACGTT	0.464	0.256	0.522	-0.157	0.0138	0.797	0.712	-0.275
TCGATTAGTTGATTAGGGCAACCGAAACAGCGGA	0.521	0.102	0.329	0.535	0.0192	0.565	0.154	-0.306
ACTAGTTGGTCAGCTCAGGTCACACACAATTCGG	3.56	2.3	2.88	0.763	1.93	4.66	4.32	1.46
GGAACGAGGGCAAACTTGATAGCATCTGTCGACG	1.03	1.52	1.62	3.1	1.17	1.09	-0.309	1.61
CCTACTGGGCCAGAGGTCATTGATTCCAATGCTC	4.02	4.51	3.89	1.52	4.88	3.22	1.09	3.61
TAGCCTAGGTCAGATCGGGCCAGTATTCGCTATA	2.1	2.86	3.71	-0.442	1.37	4.14	-0.138	-0.518
ACACACAGGTGAGTGAAGGTAACTCAGCTGGACG	-0.00486	0.394	0.59	-0.0875	0.549	1.57	-0.409	-0.0907
CGAACTAGGTCATTGACAGTACAGTGAATAGTAA	2.62	3.89	4.03	2.62	2.48	2.48	0.979	0.986

Sequence	PBM binding z-score [1]	PBM binding z-score [2]	PBM binding z-score [3]	PBM binding z-score [4]	PBM binding z-score [5]	PBM binding z-score [6]	PBM binding z-score [7]	PBM binding z-score [8]
AGAACGAGGGCAATGAGTTGATAGCTCGGGTGGC	0.713	0.827	1.26	1.77	0.484	0.779	-0.312	2.69
CCAGACTGGTGAAAGGTAACTCAGTCTGGTACGC	0.104	0.0585	-0.236	-0.492	0.524	0.18	-0.494	-0.181
CCTGCTAGGTCAATGGTCAGCTAGAGCAGCTCGC	2.68	3.14	3.81	1.45	2.19	2.33	0.515	-0.262
CGTCGAAGGTCAGAGAGGTCAGTGAATGCCGAGT	5.14	6.51	7.29	2.6	5.68	3.85	1.32	5.14
GCATATAGGTAATACAAGGTGAAAGTCCGATTGT	1.03	0.625	0.545	0.387	0.694	4.31	1.08	0.356
AGAACGAGGGCAATGAGTTGGTAGCACGGGTGGC	0.799	0.857	1.09	1.47	0.619	0.555	-0.125	1.98
GCTAGCAAGCCATTTGGGTCACTCAATGACGGGC	1.36	0.373	0.621	-0.364	0.56	1.51	0.353	-0.322
TCATATAGGTAATGGTGAAAGTCGAACGATATGA	-0.191	0.377	0.547	0.843	0.587	-0.0618	-0.634	-0.582
ATGGAAAGGTCGAAGGTGAGTATACCCACCCGAA	2.68	4.21	3.87	0.318	4.97	2.3	0.00488	0.714
CGTCCAAGGTAAAAGGTCAGTGAAGAGATGACGG	4.88	4.86	5.11	0.584	5.53	3.28	0.539	0.435
TATACAGGGTCAAAGGCCATAGTACGAATGTCGA	3.79	5.96	5.29	3.05	7.75	3.78	0.843	3.25
ATCTCTAGGTAATGTTCAGTGAAAGATCGATAGA	-0.207	0.262	0.561	0.333	0.234	0.493	0.382	0.364
GGAACGAGGGCAAAGTTGATTGCATCTGTCGACG	1.13	1.89	1.34	2.7	1.76	1.36	-0.0538	1.55
ATATGTAGGTTAAGGTTCATTCAGGTTGGTTCGC	2.18	2.48	1.47	3.2	3.38	2.49	1.4	6.72
TTACCAAGGTGAAGGGCGTTGATCCCTCTGTAGA	0.953	0.413	0.407	-0.371	0.755	1.49	0.536	-0.115
ACTAGCAGGCCAAGGGACACTCAAGATTAGTCCG	0.745	0.424	0.835	-0.24	-0.0147	-0.112	-0.143	-0.433
AGAATGAGGGTATACGTAGATCAGGGAAGAAAGT	0.451	0.26	0.277	0.799	0.262	0.252	0.0652	0.45
AGTCAAAGTTCCTCTAGGTAACGTAAGATATGCT	-0.0173	0.433	0.491	0.711	0.183	1.23	-0.0927	0.297
